In PubChem BioAssay (NCI) one finds growth data, which are given here for seven molecules.

Some test systems named below: SR leukemia; RPMI-8226 leukemia; OVCAR-8 ovarian; OVCAR-5 ovarian; OVCAR-4 ovarian; SK-OV-3 ovarian; IGROV1 ovarian; OVCAR-3 ovarian; HS 578T breast; BT-549 breast; MDA-MB-435 melanoma; SW-620 colon; MCF7 breast; HCT-116 colon; HCC-2998 colon; KM12 colon; NCI/ADR-RES ovarian; T-47D breast.
Holding throughout (experiment): NCI-60 one-dose screen, 48 h (100 = growth as untreated, 0 = no growth, -100 = all killed)
Holding throughout (settings): 10 µM unless noted

Structures are written as SMILES. The panel holds about 83,000 compounds, 20% with a hit somewhere; the sample as a whole holds those more often.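 Percent growth is the endpoint: 0 to 100 indicates growth inhibition (40 means 60% inhibition), 0 means no net growth, and negative values indicate cell death.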 Values without a mark were called inactive. Active and inactive are the calls of the source. How the source made its calls: active means growth percent below 10; inactive means the rest.

For `O=S(=O)(O)c1ccc(N=Nc2ccc(N=Nc3cccc4ccccc34)c(S(=O)(=O)O)c2)cc1`, the growth was 99.4% with SR leukemia; 108% in the assay with RPMI-8226 leukemia; 101% in the assay on OVCAR-8 ovarian; 103% in the assay on OVCAR-5 ovarian; 93.2% in the assay with OVCAR-4 ovarian; 85.4% in the assay on SK-OV-3 ovarian. Further, the growth was 96.3% in the assay on IGROV1 ovarian; 103% in the assay on OVCAR-3 ovarian; 104% in the assay on HS 578T breast; 108% in the assay with BT-549 breast; 108% in the assay with MDA-MB-435 melanoma; 96.2% in the assay with SW-620 colon. In addition, the growth with MCF7 breast is 78.1%; with HCT-116 colon, 102%; in the assay with HCC-2998 colon it was 108%; in the assay on KM12 colon, 104%.
As to `N#Cc1c(-c2cccc(F)c2)cc(-c2cccnc2)[nH]c1=O`, the growth with SR leukemia is 91.3%; in the assay with RPMI-8226 leukemia, 98.8%; in the assay on OVCAR-8 ovarian, 100%; with OVCAR-4 ovarian, 113%; in the assay with SK-OV-3 ovarian it was 99.6%; in the assay on IGROV1 ovarian, 110%. Moreover, the growth with OVCAR-3 ovarian is 108%; with HS 578T breast it was 104%; in the assay with NCI/ADR-RES ovarian, 105%; in the assay on T-47D breast it was 93.4%; with BT-549 breast it was 98.3%; with MDA-MB-435 melanoma, 100%. Further, the growth is 110% with SW-620 colon; 92.4% with MCF7 breast; 103% with HCT-116 colon; 112% in the assay with HCC-2998 colon; 103% in the assay on KM12 colon.
Consider `CCCCCCCC/C=C\CCCCCCCCOc1ccccc1CC(=O)NCC[N+]1(C)CCOCC1`, for which the growth with SR leukemia was 30%; with RPMI-8226 leukemia it was 77.7%; in the assay on OVCAR-8 ovarian, 78.1%; with OVCAR-4 ovarian it was 102%; with SK-OV-3 ovarian, 75.3%; in the assay with IGROV1 ovarian, 25.2%. Further, the growth in the assay with OVCAR-3 ovarian is 101%; with HS 578T breast it was 92.9%; with NCI/ADR-RES ovarian, 97.9%; in the assay on T-47D breast it was 84.4%; with BT-549 breast, 82.3%; in the assay on MDA-MB-435 melanoma, 95.8%. Moreover, the growth in the assay with SW-620 colon is 81.7%; in the assay on MCF7 breast it was 82.2%; with HCT-116 colon, 71.8%; with HCC-2998 colon, 45.4%; in the assay with KM12 colon it was 47.3%.
Regarding `COc1ccc(-c2[nH]c3ccccc3c2-c2ccc(OC)cc2)cc1`, the growth with SR leukemia is 6.13% (active); with RPMI-8226 leukemia it was 24.1%; in the assay with OVCAR-8 ovarian, 86.1%; with OVCAR-4 ovarian it was 61%; in the assay with SK-OV-3 ovarian, 61.7%; in the assay on IGROV1 ovarian, 88.2%. The growth in the assay on OVCAR-3 ovarian was 12.9%; in the assay on HS 578T breast, 49.5%; in the assay on NCI/ADR-RES ovarian, 36.2%; in the assay with T-47D breast, 41.1%; with BT-549 breast, 90.9%; in the assay with MDA-MB-435 melanoma, -33.1% (active). Besides, the growth in the assay on SW-620 colon is 37.1%; in the assay on MCF7 breast, 16.2%; in the assay with HCT-116 colon, 24.4%; with HCC-2998 colon it was 32.3%; with KM12 colon it was 16.6%.
Take `COc1ccc2c(c1)c(C(=O)c1nc(-c3cn(C)c4ccccc34)no1)cn2C`: the growth was 44.7% with SR leukemia; 93.6% with RPMI-8226 leukemia; 97.9% with OVCAR-8 ovarian; 107% in the assay with OVCAR-5 ovarian; 95.8% in the assay with OVCAR-4 ovarian; 84.5% with SK-OV-3 ovarian. Further, the growth with IGROV1 ovarian was 86.5%; with OVCAR-3 ovarian, 109%; with HS 578T breast, 88.2%; with T-47D breast, 77.5%; in the assay on BT-549 breast, 98%; in the assay with SW-620 colon, 87%. The growth in the assay on MCF7 breast was 24%; in the assay on HCT-116 colon, 99.5%; in the assay on HCC-2998 colon, 95.3%; with KM12 colon, 81%.
For the molecule `O=C1/C(=C/c2cn(-c3ccccc3)nc2-c2ccccc2)SC(=S)N1c1ccc(Cl)cc1`, the growth was 39.5% in the assay on SR leukemia; 78.8% with RPMI-8226 leukemia; 64.5% in the assay with OVCAR-8 ovarian; 80.3% in the assay on OVCAR-4 ovarian; 104% in the assay with SK-OV-3 ovarian; 69.1% with IGROV1 ovarian. In addition, the growth was 83.4% in the assay on OVCAR-3 ovarian; 83.7% in the assay with HS 578T breast; 85.7% in the assay on NCI/ADR-RES ovarian; 82.1% in the assay on T-47D breast; 78.2% in the assay with BT-549 breast; 84.4% in the assay with SW-620 colon. Moreover, the growth with MCF7 breast was 82.2%; in the assay with HCT-116 colon, 64.1%; with HCC-2998 colon, 76.3%; in the assay with KM12 colon it was 60.5%.
`C=C1C(=O)O[C@H]2[C@H]1CC/C(CNS(=O)(=O)c1ccc3ccccc3c1)=C\CC[C@@]1(C)O[C@@H]21`: the growth in the assay with SR leukemia is -12.4% (active); with RPMI-8226 leukemia, -4.34% (active); in the assay on OVCAR-8 ovarian it was -17.2% (active); in the assay with OVCAR-4 ovarian it was 24.2%; with SK-OV-3 ovarian it was 84.6%; in the assay with IGROV1 ovarian, 37.1%. Besides, the growth with OVCAR-3 ovarian is -39.6% (active); with HS 578T breast, 67%; with NCI/ADR-RES ovarian, 65.2%; with T-47D breast, -67.4% (active); in the assay with BT-549 breast, -9.57% (active); with MDA-MB-435 melanoma, 0.587% (active). In addition, the growth in the assay with SW-620 colon is -29.8% (active); with MCF7 breast, -56.9% (active); in the assay with HCT-116 colon, -87.2% (active); in the assay on HCC-2998 colon, -57.7% (active); with KM12 colon, 64.8%.
